DT40 TDP1 no CPT = qHTS for Inhibitors of human tyrosyl-DNA phosphodiesterase 1 (TDP1): qHTS in cells in absence of CPT | DT40 Tdp1-/- hTDP1 cells, no CPT, ATP luminescence, 48 h | Potency, µM (top dose mostly 46.2 µM), inactives show at the highest dose activity change, negative = growth inhibition, usual class: inhibitors | 420,000 tested, 15% active | AID 686978, 2013; further: nearly all actives have a fitted effect of over 55% in size
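Growth of hTDP1-complemented DT40 Tdp1-knockout cells is measured by ATP luminescence after at least 48 hr compound exposure at 37 °C, with DMSO substituting for the 20 nM CPT used in the parallel screen.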
DT40 TDP1 CPT = growth inhibition of DT40 Tdp1-/-;hTDP1 cells with camptothecin (screen for TDP1 inhibitors). Potency, µM (highest dose often 46.2 µM), without a hit: at the top dose activity change, negative = growth inhibition, hits mostly inhibitors. 420,000 tested, 12% active. chicken DT40 Tdp1-/-;hTDP1 cells + 20 nM CPT, ATP luminescence, 48 h. AID 686979; further: nearly all actives have a fitted effect of over 55% in size
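Cell growth measured by CellTiter-Glo luminescence after a minimum 48 h, 37 C compound exposure with 20 nM CPT in Tdp1-knockout DT40 cells stably expressing hTDP1, seeded 400/well; qHTS titration format.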
KB-V1 cytotox = kills drug-selected multidrug resistant KB-V1 cells. KB-V1 MDR cells viability, CellTiter-Glo, 72 h. Potency, µM (top dose mostly 46.1 µM), actives largely listed as cytotoxic. 400,000 tested, 3.4% active; further: nearly all actives have a fitted effect of over 60% in size
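KB-V1, DMEM (no phenol red) + 10% FBS; cpd pin-transferred, titration series; 72 h, 37 degrees C; CellTiter-Glo, luminescence. Data normalized, curve-fit.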
HT1080NT lethal = kills 2HG-producing HT-1080-NT fibrosarcoma cells; HT-1080-NT fibrosarcoma viability, CellTiter-Glo ATP luminescence, 48 h; Potency, µM (doses to about 46.1 µM), without a hit: at the highest dose activity, negative = less viability, most hits filed as cytotoxic; 360,000 tested, 1.6% active; AID 686970;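 further: NT is the 2HG producing partner of a matched IDH1 knockdown line; 0% = DMSO-treated cells and -100% = media-only wells without cells; nearly all actives have a fitted effect of over 55% in size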
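Luminescent CellTiter-Glo readout after 48 hours of compound exposure at 37 degrees C defined viability of HT-1080-NT cells. Activity was normalized to DMSO wells and cell-free media wells; concentration-response curves were fitted and assigned curve classes.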
KB-3-1 cytotox = kills parental KB-3-1 adenocarcinoma cells; AID 1347075; Potency, µM (top dose mostly 46.1 µM), actives largely listed as cytotoxic; 400,000 tested, 1.4% active; KB-3-1 viability, CellTiter-Glo ATP luminescence, 72 h; further: nearly all actives have a fitted effect of over 60% in size
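KB-3-1 cells, DMEM (no phenol red) + 10% FBS; compound by pin transfer, 72 h, 37 °C. Readout: CellTiter-Glo luminescence after 10 min. Data normalized, curve-fitted.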
HT1080 IDH1KD tx = toxicity to HT-1080 IDH1 knockdown cells (counter line); HT-1080 IDH1 knockdown viability, ATP luminescence, 48 h; Potency, µM (series often up to 46.1 µM), without a hit: at the top dose activity, negative = toxicity, actives largely listed as cytotoxic; 360,000 tested, 2% active;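 further: 0% = DMSO wells and -100% = cell-free medium wells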
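HT-1080-IDH1KD cells (IDH1 knocked down), 750/well in RPMI with 5% FBS, treated with compound 48 h at 37 degrees C. Viability by CellTiter-Glo luminescence, normalised to DMSO and no-cell wells; concentration-response curves classed.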
Active calls of the source: *; i = inactive; ? = inconclusive; / = no result shown. A selection: hits, their analogues and other compounds. The true share with any hit is near 19%. The call rests on the fitted dose curve; in most records, active means well fitted curve in the direction sought with a large enough effect; inconclusive means small, poorly fitted or top-dose-only effect, or another doubt; inactive means no such curve, though single readings can be large; an effect the other way counts as inactive or inconclusive. Unless noted, on the % scale 0 is the no-effect control and ±100 the full control effect; potency means the concentration at half of the fitted maximal effect.

SMILES	DT40 TDP1 no CPT	DT40 TDP1 CPT	KB-V1 cytotox	HT1080NT lethal	KB-3-1 cytotox	HT1080 IDH1KD tx
Cc1ccc(S(=O)(=O)N(CCC(=O)NCC(c2ccccc2)N(C)C)c2ccccc2)cc1 (configuration not stated)	-22%	?	10µM*	-10%	i	13%
CCN(C(=O)Cn1nnc2sc(-c3ccccc3)cc2c1=O)c1cccc(C)c1	?	16µM*	i	/	i	/
Fc1ccc(Oc2cnc3ccccc3n2)cc1	-24%	-2%	i	1%	i	7%
O=C(/C=C/c1ccc2ccccc2n1)c1cc(Br)ccc1O	?	12µM*	i	-12%	i	2%
N#Cc1ccc(C(=O)N(Cc2ccco2)Cc2cccs2)cc1	?	?	i	/	i	/
C=CCOc1ccc(C=Nc2ccc(C)c(Cl)c2)c(O)c1	-4%	0%	i	13%	i	5%
O=S(=O)(Nc1ccc(Br)cc1)c1cccc(NS(=O)(=O)c2cccs2)c1	-10%	-20%	i	-1%	i	-11%
COc1ccc(CNc2cc(C)nc3ncnn23)c(OC)c1	10µM*	?	i	?	?	?
O=C(Nc1cccc(C(F)(F)F)c1)C1CCCN1S(=O)(=O)c1cccc2cccnc12 (configuration not stated)	16µM*	23µM*	2.6µM*	-9%	i	-28%
COc1ccc(CCNC(=O)Cc2c(C)c3cc(OC)c(OC)cc3oc2=O)cc1	-23%	-6%	i	/	i	/
Cc1ccc(S(=O)(=O)NC(=O)C2(C)CCN2C(=O)c2cccc(F)c2)nc1 (configuration not stated)	1%	1%	i	0%	i	-24%
Cc1occc1C(=O)Nc1sccc1C(N)=O	3%	6%	i	27%	i	0%
COc1ccc(NC(=O)Cn2c(=O)n(Cc3nc(-c4ccccc4)no3)c(=O)c3ccccc32)cc1Cl	?	-20%	i	/	i	/
O=C(O)c1c2c(nc3ccccc13)-c1ccccc1CC2	-9%	-4%	i	-12%	i	-6%
CC(C)(C)NC(=O)C(c1ccccc1F)n1c(=O)c(-c2ccco2)nc2ccccc21 (configuration not stated)	?	?	i	2%	i	1%
COc1ccc(CCN2C(=O)CN(Cc3ccccc3)CC2=O)cc1OC	-2%	4%	6.5µM*	17%	i	10%
COc1ccccc1CNC(=O)CCc1c(C)c2cc3c(C)coc3cc2oc1=O	?	?	i	/	i	/
O=C1NC[C@H](Cc2ccccc2)N(CC2CCN(CCc3ccc(-c4ccccc4)cc3)CC2)C1=O	16µM*	21µM*	i	-4%	i	-8%
Cc1ccccc1NS(=O)(=O)c1cc(C(=O)NCc2ccco2)ccc1C	-6%	-26%	?	-19%	i	-16%
COc1ccc(C2CC(=O)c3cnn(-c4nc(C)cc(C)n4)c3C2)cc1 (configuration not stated)	16µM*	21µM*	?	?	i	?
Cc1cccc(OCC(O)CN2C(C)(C)CC(O)CC2(C)C)c1 (configuration not stated)	-18%	-19%	i	-3%	i	8%
O=[N+]([O-])c1c(NCc2ccccc2)cc(N2CCc3ccccc3C2)c2nonc12	21µM*	?	i	-3%	i	-7%
Cc1ccc(-c2nnc(SCC(=O)N3CCc4ccccc43)o2)cc1	-3%	6%	i	/	i	/
CCC(C)(C(=O)NC1CCCCC1)N(Cc1ccco1)C(=O)c1ccc2c(c1)OCO2 (configuration not stated)	8.2µM*	12µM*	12µM*	-1%	i	-5%
Cc1ccc(-c2ccc(=O)n(CCC(=O)N3CCN(c4ccccc4)CC3)n2)cc1	?	1%	i	-3%	i	-22%
SMILES	DT40 TDP1 no CPT	DT40 TDP1 CPT	KB-V1 cytotox	HT1080NT lethal	KB-3-1 cytotox	HT1080 IDH1KD tx
COc1ccc(-c2c(C#Cc3ccc(N(C)C)cc3)c3ccccc3n2C)cc1	?	23µM*	i	-2%	i	-12%
CCOC(=O)c1c(C)oc2c1c(CN1CCN(CCO)CC1)c(O)c1ccccc12	?	?	i	?	i	?
O=C(CCl)NC1CCCc2ccccc21 (configuration not stated)	18µM*	15µM*	?	?	i	?
CN1CCCC(n2nc(Cc3ccc(Cl)cc3)c3ccccc3c2=O)CC1 (configuration not stated)	21µM*	13µM*	?	5.2µM*	6.5µM*	4.1µM*
C=C1C(=C/C=C2\CCC[C@]3(C)[C@@H]([C@H](C)/C=C/[C@@H](O)C4CC4)CC[C@@H]23)C[C@@H](O)C[C@@H]1O	27µM*	24µM*	/	/	/	/
COC(=O)c1c(C)n(-c2ccc(OC)cc2)c2ccc(O)cc12	13µM*	12µM*	i	?	?	?
C=CC[C@@H](CC(=O)N(CCO)Cc1ccccc1)C(=O)N[C@@H](C)COC(=O)[C@@H](CC=C)Cc1ccc(F)cc1	16µM*	?	i	1%	i	3%
COc1ccc(C(=O)N2CCC2)cc1S(=O)(=O)NCc1ccc(Cl)cc1	13%	4%	i	6%	i	6%
C=CC[C@H](CC(=O)NCCO)C(=O)N[C@H](COC(=O)[C@@H](CC=C)Cc1ccc(F)cc1)Cc1ccccc1	?	?	i	-4%	i	-2%
CCOc1ccc2nc(N(CCN(C)C)C(=O)/C=C/c3cccs3)sc2c1	23µM*	?	i	-7%	?	-5%
CCCN(Cc1cc2cc(C)ccc2[nH]c1=O)C(=O)c1cccc(OC)c1	?	?	7.3µM*	-13%	16µM*	-14%
c1ccc(-c2nc3ccccc3nc2N2CCOCC2)cc1	?	?	i	7%	i	6%
O=S1(=O)CCC(N=Nc2c(O)n(Cc3ccccc3)c3ccccc23)C1 (configuration not stated)	?	21µM*	?	-12%	i	-4%
O=[N+]([O-])c1cccc(-c2nnn(C34CC5CC(CC(C5)C3)C4)n2)c1	18µM*	?	i	7%	i	9%
COc1ccc(-c2cccc(-c3nc4ccc(Cl)cn4c3NC3CCCCC3)c2)cc1	21µM*	18µM*	i	6%	?	1%
COc1ccc2c(c1)CCCC(Br)C2=O (configuration not stated)	3.3µM*	5.2µM*	?	-6%	?	-23%
Cc1ccc(N=Nc2c(C)[nH][nH]c2=O)c(C)c1	-19%	-22%	?	0%	?	-10%
N=c1n(CCN2CCCCC2)c2ccccc2n1CC(=O)c1ccc(Cl)c(Cl)c1	?	?	?	21µM*	?	21µM*

Screening data from PubChem BioAssay.
